# Compound activity deposited in PubChem BioAssay by The Scripps Research Institute Molecular Screening Center.
# LYPLA2 inh: counter-screen for PME1 inhibitors: inhibitors of human LYPLA2; actives 0.38% (n = 320,000); AID 2177; recombinant LYPLA2, FP-Rh probe fluorescence polarization; O95372; inhibition, % at 5.9 µM;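 active = inhibition above the screen-wide mean plus 3 SD, limit set per campaign, cut at about 26% in these data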;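 note: 0% = LYPLA2 with DMSO and 100% = wells lacking LYPLA2 enzyme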
# Target sequence (O95372 whole entry, looked up): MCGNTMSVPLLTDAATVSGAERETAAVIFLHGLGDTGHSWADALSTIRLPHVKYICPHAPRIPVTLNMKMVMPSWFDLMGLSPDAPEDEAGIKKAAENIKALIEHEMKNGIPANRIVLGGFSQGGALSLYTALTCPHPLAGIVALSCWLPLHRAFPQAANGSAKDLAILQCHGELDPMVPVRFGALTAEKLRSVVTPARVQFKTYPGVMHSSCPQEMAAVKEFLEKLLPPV
# PAD4 FP inh: PAD4 (human) enzyme inhibition | Q9UM07 | recombinant PAD4, RCA probe fluorescence polarization | inhibition, % at 6.36 µM | actives 0.41% (n = 330,000) | AID 485272;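 active = percent inhibition above a cutoff equal to the mean of all tested compounds plus 3 SD, cut at about 15% in these data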;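 note: 0% = PAD4 with RCA probe and DMSO and 100% = probe without PAD4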
# EBNA-1 inhibitor: blocks EBNA-1 binding to DNA | EBNA-1 DNA binding, fluorescence polarization | actives 0.34% (n = 300,000) | inhibition, % at 14.8 µM | AID 1950; in the data active = inhibition above about 28%
# ZTA counter: blocks Epstein-Barr virus ZTA, an EBNA-1 counter-screen | ZTA-DNA binding, fluorescence polarization | inhibition, % at 11 µM | actives 0.15% (n = 320,000); in the data active = inhibition above about 33%
# LYPLA1 counter: counter-screen for PME1 inhibitors: inhibitors of human LYPLA1; actives 0.16% (n = 320,000); AID 2174; inhibition, % at 5.9 µM; O75608; recombinant LYPLA1, FP-Rh probe fluorescence polarization;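 active = inhibition above the mean of all tested compounds plus 3 SD, set per campaign, cut at about 14% in these data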;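 note: inhibitors block serine hydrolase probe labeling of LYPLA1 so polarization falls; 0% = enzyme with DMSO and 100% = wells lacking LYPLA1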
# GSTO1 inh: GSTO1 inhibition, counter-screen for RBBP9 inhibitors; P78417; recombinant GSTO1, activity-based probe fluorescence polarization; inhibition, % at 5.96 µM; actives 1.1% (n = 300,000);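 active = inhibition above the campaign mean inhibition plus 3 SD, cut at about 35% in these data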;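 note: 0% = GSTO1-1 with DMSO and 100% = wells lacking GSTO1-1 enzyme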
# Starred values were filed as active, the others as inactive; x = no result shown. Sampled rows, rich in hits. Any-hit rate of the full collection: about 1.7%.
SMILES,LYPLA2 inh,PAD4 FP inh,EBNA-1 inhibitor,ZTA counter,LYPLA1 counter,GSTO1 inh
COCCNc1c([N+](=O)[O-])c(=O)n(-c2ccccc2)c2ccccc12,-1,3,0,0,0,6
COC(=O)c1ccc2c(c1)C(=O)/C(=C/c1ccc(O)cc1)O2,-26,-5,-2,-3,-11,-27
O=C(N(c1ccccc1)c1ccccc1)N(c1ccccc1)c1ccccc1,-3,0,-5,-14,-4,12
O=C(/C=C/c1ccc(O)c(O)c1)OC(Cc1ccc(O)c(O)c1)C(=O)O (stereo not drawn),2,5,3,-5,0,55*
COc1cccc2nc3cc(C)c(C)cc3nc12,-2,-13,-9,-10,0,48*
COC(=O)C1=C(C)N(C)C(=O)NC1c1cc2c(cc1[N+](=O)[O-])OCO2 (stereo not drawn),7,4,4,20,2,36*
CC1CCCC(NC(=O)COC(=O)c2ccccc2[N+](=O)[O-])C1C (stereo not drawn),6,-3,-3,-3,2,-2
CC(=O)Nc1ccccc1C(=O)C(=O)Nc1ccccc1,1,-4,-18,-5,-1,-1
O=C1C(=O)N(CCS(=O)(=O)c2ccccc2)c2ccc(F)cc21,9,-6,-8,-17,2,36*
Cn1cccc1C(=O)OCC(=O)Nc1ccc2c(c1)OCCO2,x,3,x,x,x,x
Cc1nc2c(C(=O)NCc3ccccc3Cl)c[nH]n2c(=O)c1Cl,2,0,3,13,-2,-3
COc1ccc(S(=O)(=O)N2CCCC2CNC(=O)c2cccc(OC)c2)cc1 (stereo not drawn),-3,-2,-3,5,1,-3
Cc1cc(C)n2nc(SCC(=O)Nc3ccccc3C)nc2n1,-8,-2,2,0,0,1
COCCOC(=O)c1c(N)n(CCCN2CCOCC2)c2nc3ccccc3nc12,0,-5,4,-10,-1,7
O=[N+]([O-])c1ccc(NCCCNS(=O)(=O)c2ccc(Cl)cc2)c(Cl)c1,27*,-6,9,10,-2,3
CCc1ccc(N2C(=O)CC(NNc3nc4ccccc4s3)C2=O)cc1 (stereo not drawn),11,-12,11,10,-1,38*
Brc1ccc(OCc2nc3ccccc3[nH]2)cc1,0,-15,2,5,-5,37*
O=C(CCl)N(C/C=C/c1ccccc1)c1ccc2c(c1)OCCO2,9,-1,-3,-14,5,93*
COc1ccc(NC(=O)CCC(=O)OCC(=O)c2ccc(Oc3ccc([N+](=O)[O-])cc3)cc2)cc1,26*,-5,-4,-2,1,-3
CCCCN1C(=O)Cc2c1nc(N)c1c(N)nc(N(CCC)CCC)c(C#N)c21,-1,-14,-6,-6,-1,73*
O=C1c2ccc(Oc3ccc([N+](=O)[O-])cc3)cc2C(=O)N1CCO,20,0,-1,-19,0,10
CC(=O)NCCCNS(=O)(=O)c1ccc(C)cc1,-3,1,1,7,-2,3
CC(C)Oc1ccc(C(=O)Nc2cccc3cccnc23)cc1,-4,-1,-7,21,-4,-9
C#CCOCCOCCOCCNc1nc(N2CCN(C(=O)CCCCCCCCCCNC(=O)[C@H]([C@@H](C)CC)n3cc(CCCCN=C(N)N)nn3)CC2)nc(N2CCN(C(=O)CCCCCCCCCCNC(=O)[C@H](CO)n3cc(CCCCCN)nn3)CC2)n1,8,-45,5,22,-6,-7
O=C1NC(=S)S/C1=C\c1coc2ccc(O)cc2c1=O,-4,-11,11,45*,-6,25
COC(=O)c1cc(O)cc(OC)c1Oc1cc(C)cc(O)c1C(=O)O,8,-4,-7,-10,2,36*
COc1ccc(S(=O)(=O)Nc2ccccn2)cc1C(=O)Nc1ccccc1,-5,-3,-5,-7,-1,-2
CC(=O)n1cc(N(C(=O)CCl)c2ccc(C)cc2)c2ccccc21,2,12,0,3,1,70*
